Sampled rows, rich in hits. Any-hit rate of the full collection: about 11%.
L3MBTL1 block: qHTS Assay for the Inhibitors of L3MBTL1; Lethal(3)malignant brain tumor-like protein 1 (Homo sapiens), Q9Y468; AlphaScreen L3MBTL1–H3K9me1 peptide binding; Potency, µM (titrated, usually from 57.1 µM), without a hit: at the highest dose activity, negative = inhibition, hits mostly inhibitors; 230,000 compounds, 0.66% hits; AID 485360, 2010; note: % is set by controls: 0 for no effect and ±100 for the full control effect; nearly all actives have a fitted effect of over 60% in size
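First, the protein-peptide complex forms for 30 min at room temperature (L3MBTL1 50 nM, biotinylated H3K9me1 peptide 75 nM). Next, compounds are pin-transferred and incubated 30 min. Finally, AlphaScreen beads are added and read after 30 min.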
HP1b binding inh: HTS for Inhibitors of HP1-beta Chromodomain Interactions with Methylated Histone Tails. Chromobox protein homolog 1 (Homo sapiens), P83916. AlphaScreen HP1-beta / biotin-H3K9me3 peptide binding. Potency, µM (series often up to 114 µM), for the others: at the highest dose activity change, negative = inhibition, actives largely listed as inhibitors. 390,000 compounds, 0.56% hits; note: nearly all actives have a fitted effect of over 70% in size
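HP1-beta protein (50 nM final) preincubated 30 min at room temperature with biotinylated H3(1-18)K9me3 peptide (50 nM) in PBS pH 7.4, 0.01% Tween-20, then compound added for 30 min. AlphaScreen streptavidin donor/nickel chelate acceptor beads (10 ug/mL final), 30 min dark, luminescence read.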
BAZ2B block: qHTS Assay for Inhibitors of BAZ2B; AID 504333, 2011; 360,000 compounds, 4.4% hits; Potency, µM (highest dose often 114 µM), for the others: top-dose activity change, negative = inhibition, actives largely listed as inhibitors; AlphaScreen BAZ2B-H3K14Ac peptide displacement; note: % is set by controls: 0 for no effect and ±100 for the full control effect; nearly all actives have a fitted effect of over 60% in size
Target sequence (Q9UIF8 whole entry, looked up): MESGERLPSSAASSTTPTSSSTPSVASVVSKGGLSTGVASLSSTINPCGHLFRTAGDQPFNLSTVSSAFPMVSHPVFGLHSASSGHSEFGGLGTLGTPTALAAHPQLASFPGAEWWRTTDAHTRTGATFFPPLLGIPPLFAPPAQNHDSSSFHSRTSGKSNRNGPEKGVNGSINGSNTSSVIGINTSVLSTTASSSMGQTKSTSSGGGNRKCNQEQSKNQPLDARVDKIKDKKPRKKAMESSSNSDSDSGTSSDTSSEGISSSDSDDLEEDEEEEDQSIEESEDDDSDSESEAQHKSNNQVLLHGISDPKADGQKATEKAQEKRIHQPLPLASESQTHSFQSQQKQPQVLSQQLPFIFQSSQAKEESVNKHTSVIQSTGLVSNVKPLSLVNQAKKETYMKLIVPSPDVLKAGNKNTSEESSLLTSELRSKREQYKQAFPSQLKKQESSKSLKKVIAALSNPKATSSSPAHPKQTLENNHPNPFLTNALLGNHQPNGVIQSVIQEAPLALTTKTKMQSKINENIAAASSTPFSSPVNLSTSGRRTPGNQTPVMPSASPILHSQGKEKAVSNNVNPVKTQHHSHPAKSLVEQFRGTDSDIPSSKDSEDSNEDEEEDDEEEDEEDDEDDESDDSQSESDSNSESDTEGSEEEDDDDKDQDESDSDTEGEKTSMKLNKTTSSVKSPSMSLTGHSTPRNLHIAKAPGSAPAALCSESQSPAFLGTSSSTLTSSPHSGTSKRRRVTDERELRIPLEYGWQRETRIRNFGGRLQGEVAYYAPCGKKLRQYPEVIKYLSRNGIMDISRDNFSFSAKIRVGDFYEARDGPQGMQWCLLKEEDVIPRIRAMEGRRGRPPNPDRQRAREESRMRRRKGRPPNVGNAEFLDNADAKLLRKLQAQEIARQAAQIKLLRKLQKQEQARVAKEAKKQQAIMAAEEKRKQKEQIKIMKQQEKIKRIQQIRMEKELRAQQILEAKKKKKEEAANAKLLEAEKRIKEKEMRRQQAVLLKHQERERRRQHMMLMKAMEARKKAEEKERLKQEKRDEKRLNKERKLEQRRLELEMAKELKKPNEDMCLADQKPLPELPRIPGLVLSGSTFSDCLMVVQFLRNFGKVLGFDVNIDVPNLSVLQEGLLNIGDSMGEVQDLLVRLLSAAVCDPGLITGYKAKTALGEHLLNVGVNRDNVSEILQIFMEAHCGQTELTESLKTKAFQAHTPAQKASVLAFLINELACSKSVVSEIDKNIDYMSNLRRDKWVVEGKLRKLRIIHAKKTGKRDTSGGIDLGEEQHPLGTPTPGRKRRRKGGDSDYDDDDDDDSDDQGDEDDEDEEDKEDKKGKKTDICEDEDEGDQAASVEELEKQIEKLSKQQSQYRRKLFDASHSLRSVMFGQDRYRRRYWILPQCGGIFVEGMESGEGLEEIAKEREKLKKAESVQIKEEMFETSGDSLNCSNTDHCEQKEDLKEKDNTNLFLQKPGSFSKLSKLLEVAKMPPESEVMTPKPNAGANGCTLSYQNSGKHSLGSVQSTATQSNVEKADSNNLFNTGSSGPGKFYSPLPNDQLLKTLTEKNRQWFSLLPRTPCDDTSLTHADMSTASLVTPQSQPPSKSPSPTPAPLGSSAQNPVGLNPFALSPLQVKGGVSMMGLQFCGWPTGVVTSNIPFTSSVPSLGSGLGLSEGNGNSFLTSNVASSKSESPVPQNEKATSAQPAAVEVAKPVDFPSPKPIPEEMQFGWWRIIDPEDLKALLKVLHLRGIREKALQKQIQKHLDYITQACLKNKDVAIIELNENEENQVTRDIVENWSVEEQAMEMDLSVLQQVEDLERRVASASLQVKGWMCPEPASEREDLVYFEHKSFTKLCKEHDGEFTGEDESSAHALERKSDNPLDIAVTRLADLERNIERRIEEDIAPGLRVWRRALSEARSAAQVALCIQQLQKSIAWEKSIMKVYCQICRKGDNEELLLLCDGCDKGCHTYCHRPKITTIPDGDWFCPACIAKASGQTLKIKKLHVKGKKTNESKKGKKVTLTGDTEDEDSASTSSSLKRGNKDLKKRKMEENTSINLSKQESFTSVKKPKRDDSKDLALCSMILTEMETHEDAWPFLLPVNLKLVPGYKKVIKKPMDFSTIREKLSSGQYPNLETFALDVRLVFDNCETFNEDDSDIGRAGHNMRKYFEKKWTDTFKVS
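Multi-concentration screen (max 110 uM) measuring displacement of acetylated histone H3 peptide from BAZ2B by AlphaScreen, using 50 nM protein, 50 nM peptide and 10 ug/mL streptavidin donor plus Ni-chelate acceptor beads.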
JMJD2A Tudor inh: qHTS Assay for Inhibitors of JMJD2A-Tudor Domain; Lysine-specific demethylase 4A (Homo sapiens), O75164; AlphaScreen JMJD2A-Tudor / H3K4me3 peptide binding; Potency, µM (top dose mostly 114 µM), for inactives: at the top dose activity change, negative = inhibition, usual class: inhibitors; 390,000 compounds, 4.4% hits; AID 504339, 2011; note: % is set by controls: 0 for no effect and ±100 for the full control effect; nearly all actives have a fitted effect of over 50% in size
G9a block: qHTS Assay for Inhibitors of Histone Lysine Methyltransferase G9a; Histone-lysine N-methyltransferase EHMT2 (Homo sapiens), Q96KQ7; G9a H3K9 monomethylation, AlphaScreen, 2 h; Potency, µM (titrated, usually from 102 µM), for inactives: at the highest dose activity, negative = inhibition, hits mostly inhibitors; 350,000 compounds, 8.8% hits; note: % is set by controls: 0 for no effect and ±100 for the full control effect; nearly all actives have a fitted effect of over 75% in size
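Signal arises when biotinylated H3K9 peptide, once monomethylated, bridges streptavidin donor and antibody-captured acceptor beads. Enzyme at 20 nM was preincubated 15 min with test compounds; peptide 500 nM and SAM 20 uM then reacted for 2 h.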
The depositor's hits bear a star; ? = inconclusive; . = no result shown; ! = not active in a repeat; [ ] = remark or other dose. Calls come from the whole dose curve; as a rule, active = well fitted inhibition curve with a large enough effect; inconclusive = small, poorly fitted or top-dose-only effect; inactive = no such curve, though single readings can be large or run the other way. Potency is the fitted concentration of half-maximal effect.

SMILES	L3MBTL1 block	HP1b binding inh	BAZ2B block	JMJD2A Tudor inh	G9a block
Cn1cc(C(F)(F)F)nc1-c1ccc(OCC(O)CNCCOc2ccc(O)c(C(N)=O)c2)cc1 (stereo not given)	.	14.5%	-7.6%	-18.0%	25.1µM*!
O=C(Nc1ccc(N2CCOCC2)cc1)c1cccc(-n2cnnc2)c1	.	-11.1%	-22.1%	-14.6%	44.7µM*
CN(C[C@H](Cc1ccccc1)N(C[C@H](Cc1cccc2ccccc12)N(CCc1ccccc1)N=O)N=O)N=O	.	7.2%	70.8µM*	?	?
Cc1ccc2c(c1)c(=O)c(S(=O)(=O)c1ccc(C)c(C)c1)cn2CC(=O)Nc1ccccc1	.	48.4%	-3.3%	3.6%	-1.8%[59 µM]
CCOc1ccc(/C=N/N2CCN(Cc3ccccc3)CC2)cc1	?	?	50.1µM*	?	39.8µM*
COc1cc(/C=C2\C(=O)ON=C2c2ccccc2)cc(Cl)c1O	-25.4%	44.7µM*	44.7µM*	22.4µM*	35.5µM*
COCc1n[nH]c(=S)n1-c1ccccc1	.	38.0%	2.4%	39.8µM*	39.8µM*
Cn1c(=O)[nH]c2cc(-c3noc(-c4ccc(F)cc4)n3)ccc21	.	29.1%[57 µM]	4.1%	2.6%	20.4%[59 µM]
CNC(=S)Nc1cccc(C(C)=O)c1	-2.3%	21.6%	-17.3%	-3.7%[11.4 µM]	-17.4%
N#CC1=C(N)SC(N)=C(C#N)C1c1ccc(C(F)(F)F)cc1	0.0%	.	-31.5%	.	2.51µM*
COc1ccc(C(=O)N2CCC(C(=O)Nc3ccc(Cl)cc3)CC2)cc1	.	19.7%	2.0%	-5.9%	-32.9%[59 µM]
Cc1ccc(C(C)C)c(OCC(=O)Nc2ccc(N3CCOCC3)cc2N2CCOCC2)c1	-10.2%	18.5%	0.1%	-15.9%	25.1µM*
Cc1cc(C)n(-c2ccc(C(=O)Nc3ccc4c(c3)OCO4)cc2)n1	.	1.1%	-21.7%	-13.2%	-14.2%
CCc1ccc2nc(N(Cc3cccnc3)C(=O)Cc3ccccc3)sc2c1	.	8.1%	-3.9%	-10.7%	-2.1%[59 µM]
Cc1ccc(-c2csc(N/N=C/c3ccco3)n2)cc1	-24.7%	-37.8%	?	50.1µM*	?
COc1cc(/C=N/Nc2ccc(Cl)nn2)cc(OC)c1O	.	?	-12.2%	-21.0%	15.8µM*
Cc1ccc(NC(=O)CN2CCN(Cc3ccccc3)CC2)c(Br)c1	-17.2%	?	7.1%[0.457 µM]	7.08µM*	?
Cc1ccc(CNc2nnc(C)c3nnn(Cc4ccc(F)cc4)c23)cc1	.	27.8%	0.0%	-18.6%	-6.1%[59 µM]
CCc1ccc(C2C(C#N)=C(N)SC(N)=C2C#N)cc1	3.6%	3.8%	?	?	8.91µM*
COc1ccc(C2=Nn3c(nnc3-c3ccc(OC)cc3OC)SC2)cc1	.	.	.	-24.1%	.
CCS(=O)(=O)N1CCN(Cc2ccc([N+](=O)[O-])cc2)CC1	-3.9%	?	50.1µM*	5.62µM*	?
Cc1nc(NCCc2ccccc2)sc1C(=O)O	.	-10.8%	-6.3%	-26.4%	-8.6%
Cc1nnc(NC(=O)c2cccc(F)c2)s1	-3.3%	40.8%	-27.8%	-35.5%	-34.5%[59 µM]
COc1cc(/C=C2\COC/C(=C\c3ccc(O)c(OC)c3)C2=O)ccc1O	?	?	?	?	31.6µM*
S=C(Cc1cccnc1)N1CCOCC1	10.8%	?	2.1%	79.4µM*	2.24µM*
O=c1c2c3n(c(=S)nc2[nH]n1-c1ccccc1)CCCCC3	.	17.0%	?	-14.3%	50.1µM*
CCOC(=O)c1oc2c(O)c(O)ccc2c(=O)c1-c1nncn1-c1ccccc1	?	32.5%	?	?	3.16µM*
CN(C(=O)c1cnccn1)c1nnc(-c2cnccn2)s1	2.0%	14.0%	-3.1%	-20.7%	-7.6%[2.33 µM]

Assay outcomes (PubChem BioAssay)
